Measured values as given in the supplement of paper PMC4466140.

B1: unnamed (peptide)
chain: PLQSKIPMLPSRRTM

Each binder was assayed against AgAbp1 (assay: SPOT peptide array binding signal intensity (averaged, normalized) (arbitrary units (background-subtracted, floor 0; scale differs between SH3 domains)); higher = stronger binding of the SH3 domain to the peptide).
Summary of the method: (§1)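 GST-fused SH3 domains from four yeast species were expressed in E. coli BL21(DE3), purified on glutathione Sepharose and incubated at 10 μg/ml overnight at 4°C in TBS-based blocking buffer on cellulose membranes carrying synthetic 15-mer peptides, with cysteines replaced by serines. Bound protein was detected with anti-GST antibody, an HRP anti-mouse secondary and luminol, then imaged and quantified with Genespotter. Binding signal is the normalized, background-subtracted spot intensity averaged over replicates, in arbitrary units that differ between domains.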
In the case of B1, the “SPOT peptide array binding signal intensity” value is reported as 98.5.

These binders were tested against AgBbc1 in the same assay as above.
Summary of the method: as §1
For B1, the “SPOT peptide array binding signal intensity” value was 267.

What follows are binders tested against AgBem1-D1 in the same assay as above.
Summary of the method: as §1
In the case of B1, the “SPOT peptide array binding signal intensity” value is reported as 26.5.

These binders were tested against AgBzz1-D1 in the same assay as above.
Summary of the method: as §1
B1 was tested, and the “SPOT peptide array binding signal intensity” value was 48.

These binders were tested against AgBzz1-D2 in the same assay as above.
Summary of the method: as §1
With B1 the “SPOT peptide array binding signal intensity” value was 9.

Each binder was assayed against AgCyk3 in the same assay as above.
Summary of the method: as §1
B1 was tested, and the “SPOT peptide array binding signal intensity” value was 3.

The binders below were run against AgFus1 in the same assay as above.
Summary of the method: as §1
With B1 the “SPOT peptide array binding signal intensity” value was 98.5.

These binders were tested against AgHof1 in the same assay as above.
Summary of the method: as §1
With B1 the “SPOT peptide array binding signal intensity” value was 211.

These binders were tested against AgHse1 in the same assay as above.
Summary of the method: as §1
For B1, the “SPOT peptide array binding signal intensity” value was 300.

What follows are binders tested against AgLsb1 in the same assay as above.
Summary of the method: as §1
B1 was tested, and the “SPOT peptide array binding signal intensity” value was 555.

These binders were tested against AgLsb4 in the same assay as above.
Summary of the method: as §1
In the case of B1, the “SPOT peptide array binding signal intensity” value is reported as 4990.

Each binder was assayed against AgMyo5 in the same assay as above.
Summary of the method: as §1
For B1, the “SPOT peptide array binding signal intensity” value was at most 0.

The binders below were run against AgNbp2 in the same assay as above.
Summary of the method: as §1
For B1, the “SPOT peptide array binding signal intensity” value was 302.

Each binder was assayed against AgRvs167 in the same assay as above.
Summary of the method: as §1
For B1, the “SPOT peptide array binding signal intensity” value was 483.

These binders were tested against AgSho1 in the same assay as above.
Summary of the method: as §1
B1 was tested, and the “SPOT peptide array binding signal intensity” value was 131.

What follows are binders tested against AgSla1-D1-D2 in the same assay as above.
Summary of the method: as §1
With B1 the “SPOT peptide array binding signal intensity” value was 28.

Each binder was assayed against AgSla1-D3 in the same assay as above.
Summary of the method: as §1
In the case of B1, the “SPOT peptide array binding signal intensity” value is reported as 6.5.

These binders were tested against CaAbp1-D1 in the same assay as above.
Summary of the method: as §1
In the case of B1, the “SPOT peptide array binding signal intensity” value is reported as 470.

The binders below were run against CaAbp1-D2 in the same assay as above.
Summary of the method: as §1
B1 was tested, and the “SPOT peptide array binding signal intensity” value was 342.

Each binder was assayed against CaBbc1 in the same assay as above.
Summary of the method: as §1
In the case of B1, the “SPOT peptide array binding signal intensity” value is reported as 694.

Each binder was assayed against CaBem1-D1 in the same assay as above.
Summary of the method: as §1
For B1, the “SPOT peptide array binding signal intensity” value was 10.5.

The binders below were run against CaBzz1-D1 in the same assay as above.
Summary of the method: as §1
B1 was tested, and the “SPOT peptide array binding signal intensity” value was 274.

What follows are binders tested against CaBzz1-D2 in the same assay as above.
Summary of the method: as §1
With B1 the “SPOT peptide array binding signal intensity” value was 224.

Each binder was assayed against CaCyk3 in the same assay as above.
Summary of the method: as §1
In the case of B1, the “SPOT peptide array binding signal intensity” value is reported as 18.5.

The binders below were run against CaFus1 in the same assay as above.
Summary of the method: as §1
With B1 the “SPOT peptide array binding signal intensity” value was 897.

What follows are binders tested against CaHof1 in the same assay as above.
Summary of the method: as §1
For B1, the “SPOT peptide array binding signal intensity” value was 1.

What follows are binders tested against CaHse1 in the same assay as above.
Summary of the method: as §1
With B1 the “SPOT peptide array binding signal intensity” value was 195.

These binders were tested against CaLsb1 in the same assay as above.
Summary of the method: as §1
For B1, the “SPOT peptide array binding signal intensity” value was 18.2.

These binders were tested against CaLsb4 in the same assay as above.
Summary of the method: as §1
In the case of B1, the “SPOT peptide array binding signal intensity” value is reported as 5220.

What follows are binders tested against CaMyo5 in the same assay as above.
Summary of the method: as §1
With B1 the “SPOT peptide array binding signal intensity” value was 30.

These binders were tested against CaNbp2 in the same assay as above.
Summary of the method: as §1
With B1 the “SPOT peptide array binding signal intensity” value was 881.

Each binder was assayed against CaRvs167 in the same assay as above.
Summary of the method: as §1
For B1, the “SPOT peptide array binding signal intensity” value was 1060.

Each binder was assayed against CaRvs167-3 in the same assay as above.
Summary of the method: as §1
In the case of B1, the “SPOT peptide array binding signal intensity” value is reported as 4.

What follows are binders tested against CaSho1 in the same assay as above.
Summary of the method: as §1
In the case of B1, the “SPOT peptide array binding signal intensity” value is reported as 400.

What follows are binders tested against CaSla1-D1-D2 in the same assay as above.
Summary of the method: as §1
In the case of B1, the “SPOT peptide array binding signal intensity” value is reported as 1030.

Each binder was assayed against CaSla1-D3 in the same assay as above.
Summary of the method: as §1
B1 was tested, and the “SPOT peptide array binding signal intensity” value was 332.

The binders below were run against ScAbp1 in the same assay as above.
Summary of the method: as §1
For B1, the “SPOT peptide array binding signal intensity” value was 34.5.

What follows are binders tested against ScBbc1 in the same assay as above.
Summary of the method: as §1
B1 was tested, and the “SPOT peptide array binding signal intensity” value was 246.

These binders were tested against ScBem1-D1 in the same assay as above.
Summary of the method: as §1
In the case of B1, the “SPOT peptide array binding signal intensity” value is reported as 2.

The binders below were run against ScBzz1-D1 in the same assay as above.
Summary of the method: as §1
B1 was tested, and the “SPOT peptide array binding signal intensity” value was at most 0.

Each binder was assayed against ScBzz1-D2 in the same assay as above.
Summary of the method: as §1
In the case of B1, the “SPOT peptide array binding signal intensity” value is reported as 27.

These binders were tested against ScCyk3 in the same assay as above.
Summary of the method: as §1
B1 was tested, and the “SPOT peptide array binding signal intensity” value was 9.

Each binder was assayed against ScFus1 in the same assay as above.
Summary of the method: as §1
In the case of B1, the “SPOT peptide array binding signal intensity” value is reported as 218.

These binders were tested against ScHof1 in the same assay as above.
Summary of the method: as §1
B1 was tested, and the “SPOT peptide array binding signal intensity” value was 79.

Each binder was assayed against ScHse1 in the same assay as above.
Summary of the method: as §1
In the case of B1, the “SPOT peptide array binding signal intensity” value is reported as 127.

Each binder was assayed against ScLsb1 in the same assay as above.
Summary of the method: as §1
With B1 the “SPOT peptide array binding signal intensity” value was 287.

The binders below were run against ScLsb2 in the same assay as above.
Summary of the method: as §1
For B1, the “SPOT peptide array binding signal intensity” value was 629.

What follows are binders tested against ScLsb3 in the same assay as above.
Summary of the method: as §1
For B1, the “SPOT peptide array binding signal intensity” value was 5990.

What follows are binders tested against ScLsb4 in the same assay as above.
Summary of the method: as §1
With B1 the “SPOT peptide array binding signal intensity” value was 2850.

These binders were tested against ScMyo3 in the same assay as above.
Summary of the method: as §1
In the case of B1, the “SPOT peptide array binding signal intensity” value is reported as at most 0.

What follows are binders tested against ScMyo5 in the same assay as above.
Summary of the method: as §1
For B1, the “SPOT peptide array binding signal intensity” value was at most 0.

What follows are binders tested against ScNbp2 in the same assay as above.
Summary of the method: as §1
With B1 the “SPOT peptide array binding signal intensity” value was 760.

What follows are binders tested against ScPex13 in the same assay as above.
Summary of the method: as §1
B1 was tested, and the “SPOT peptide array binding signal intensity” value was 945.

What follows are binders tested against ScRvs167 in the same assay as above.
Summary of the method: as §1
For B1, the “SPOT peptide array binding signal intensity” value was 2220.

These binders were tested against ScSho1 in the same assay as above.
Summary of the method: as §1
In the case of B1, the “SPOT peptide array binding signal intensity” value is reported as 586.

Each binder was assayed against ScSla1-D1-D2 in the same assay as above.
Summary of the method: as §1
For B1, the “SPOT peptide array binding signal intensity” value was 999.

These binders were tested against ScSla1-D3 in the same assay as above.
Summary of the method: as §1
In the case of B1, the “SPOT peptide array binding signal intensity” value is reported as 514.

These binders were tested against SpAbp1-D1 in the same assay as above.
Summary of the method: as §1
For B1, the “SPOT peptide array binding signal intensity” value was 149.

Each binder was assayed against SpBbc1 in the same assay as above.
Summary of the method: as §1
With B1 the “SPOT peptide array binding signal intensity” value was 14.

Each binder was assayed against SpBzz1-D1 in the same assay as above.
Summary of the method: as §1
In the case of B1, the “SPOT peptide array binding signal intensity” value is reported as 953.

The binders below were run against SpBzz1-D2 in the same assay as above.
Summary of the method: as §1
B1 was tested, and the “SPOT peptide array binding signal intensity” value was 2.

These binders were tested against SpCyk3 in the same assay as above.
Summary of the method: as §1
For B1, the “SPOT peptide array binding signal intensity” value was 16.

The binders below were run against SpHof1 in the same assay as above.
Summary of the method: as §1
For B1, the “SPOT peptide array binding signal intensity” value was 61.2.

The binders below were run against SpHof1-2 in the same assay as above.
Summary of the method: as §1
With B1 the “SPOT peptide array binding signal intensity” value was 76.2.

These binders were tested against SpHof1-3 in the same assay as above.
Summary of the method: as §1
In the case of B1, the “SPOT peptide array binding signal intensity” value is reported as 108.

The binders below were run against SpHse1 in the same assay as above.
Summary of the method: as §1
In the case of B1, the “SPOT peptide array binding signal intensity” value is reported as 272.

The binders below were run against SpLsb1 in the same assay as above.
Summary of the method: as §1
In the case of B1, the “SPOT peptide array binding signal intensity” value is reported as 612.

The binders below were run against SpLsb4 in the same assay as above.
Summary of the method: as §1
With B1 the “SPOT peptide array binding signal intensity” value was 5580.

What follows are binders tested against SpMyo1 in the same assay as above.
Summary of the method: as §1
In the case of B1, the “SPOT peptide array binding signal intensity” value is reported as 61.5.

What follows are binders tested against SpNbp2 in the same assay as above.
Summary of the method: as §1
For B1, the “SPOT peptide array binding signal intensity” value was 118.

Each binder was assayed against SpPex13 in the same assay as above.
Summary of the method: as §1
B1 was tested, and the “SPOT peptide array binding signal intensity” value was 224.

These binders were tested against SpRvs167 in the same assay as above.
Summary of the method: as §1
For B1, the “SPOT peptide array binding signal intensity” value was 2200.

Each binder was assayed against SpSla1-D1-D2 in the same assay as above.
Summary of the method: as §1
With B1 the “SPOT peptide array binding signal intensity” value was 68.

Each binder was assayed against SpSla1-D3 in the same assay as above.
Summary of the method: as §1
In the case of B1, the “SPOT peptide array binding signal intensity” value is reported as 173.
